# The list is not random: actives were taken first. Their share in the collection is about 3.3%.
# Sm TGR inh: qHTS Assay for the Inhibitors of Schistosoma Mansoni Peroxiredoxins. purified TGR, DTNB reduction, TNB absorbance 405 nm. AID 485364, 2010. Potency, µM (series often up to 114 µM), hits mostly inhibitors. actives 3% (n = 360,000). Schistosoma mansoni thioredoxin glutathione reductase (TGR), Q962Y6; also: nearly all actives have a fitted effect of over 60% in size
#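 First, TGR (20 nM dispensed) and NADPH were mixed with compound. Second, a 15 min room-temperature incubation followed. Third, further NADPH and then DTNB were added to start the reaction. Finally, TNB absorbance was monitored kinetically.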
# RE007 growth inh: qHTS Assay for Inhibitors of the HIV-1 protein Vpr. Potency, µM (series often up to 92.2 µM), most hits filed as inhibitors. AID 651644, 2012. S. pombe RE007 Vpr strain, BacTiter-Glo ATP luminescence, 24 h. actives 0.21% (n = 360,000); active = well fitted falling curve with a large enough effect; inconclusive = small, poorly fitted or top-dose-only effect; inactive = no such curve, though single readings can be large or run the other way; also: nearly all actives have a fitted effect of over 50% in size
#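 Fission yeast strain RE007, carrying one chromosomally integrated HIV-1 vpr copy, was seeded at OD 0.01 in PMG+AL medium with 23 nL pinned compound. After 24 h at 30 °C and 99% humidity, viability was read by BacTiter-Glo luminescence.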
# SARS PLpro yeast-1: qHTS of Yeast-based Assay for SARS-CoV PLP | S. cerevisiae expressing SARS-CoV PLpro, growth rescue | AID 485353, 2010 | actives 0.19% (n = 330,000) | Potency, µM (top dose mostly 32.9 µM), usual class: activators; calls by dose curve; also: nearly all actives have a fitted effect of over 55% in size
# AmpC no deterg: qHTS Inhibitors of AmpC Beta-Lactamase (assay without detergent) | P00811 | AmpC nitrocefin hydrolysis, absorbance 480 nm, 0.0001% Triton | Potency, µM (doses to about 57.1 µM), most hits filed as inhibitors | actives 0.52% (n = 330,000); also: nearly all actives have a fitted effect of over 20% in size
# Target sequence (P00811 whole entry, looked up): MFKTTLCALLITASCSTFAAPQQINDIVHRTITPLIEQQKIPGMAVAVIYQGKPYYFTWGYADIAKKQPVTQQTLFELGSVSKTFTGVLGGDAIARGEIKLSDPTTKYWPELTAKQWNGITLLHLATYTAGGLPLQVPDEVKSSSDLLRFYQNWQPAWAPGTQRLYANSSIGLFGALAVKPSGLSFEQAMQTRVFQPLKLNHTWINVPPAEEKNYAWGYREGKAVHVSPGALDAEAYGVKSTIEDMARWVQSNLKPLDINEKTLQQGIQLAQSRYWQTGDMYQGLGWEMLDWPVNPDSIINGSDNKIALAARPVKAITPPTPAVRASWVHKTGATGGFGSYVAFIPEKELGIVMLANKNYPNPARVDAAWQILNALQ
#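 AmpC (5.3 nM in the dispensed reagent) in 20 mM phosphate pH 7.0 with 0.01% (detergent screen) or 0.0001% Triton X-100 was preincubated with compounds for 15 min at room temperature. Nitrocefin was then added from an 800 uM solution, and hydrolysis was followed at 480 nm.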
# AmpC detergent: qHTS Inhibitors of AmpC Beta-Lactamase (assay with detergent); AID 485294, 2010; actives 0.041% (n = 370,000); AmpC hydrolysis of nitrocefin, absorbance 480 nm, 0.01% Triton; Potency, µM (series often up to 114 µM), actives largely listed as inhibitors; P00811; also: nearly all actives have a fitted effect of over 25% in size
#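 AmpC (5.3 nM in the dispensed reagent) in 20 mM phosphate pH 7.0 with 0.01% (detergent screen) or 0.0001% Triton X-100 was preincubated with compounds for 15 min at room temperature. Nitrocefin was then added from an 800 uM solution, and hydrolysis was followed at 480 nm.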
# TbPYK inhibitor: qHTS of Trypanosoma Brucei Inhibitors; AID 624173, 2012; actives 0.12% (n = 410,000); TbPYK enzyme, Kinase-Glo Plus ATP luminescence, 45 min; Potency, µM (top dose mostly 76.8 µM), actives largely listed as inhibitors; pyruvate kinase (Trypanosoma brucei), Q57TT1; also: nearly all actives have a fitted effect of over 50% in size
#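 Screened from lowest to highest concentration, compounds were pinned into TbPYK/substrate mixtures, and ADP (130 uM final) was added. Plates sat at room temperature for 45 min prior to Kinase-Glo Plus detection by luminescence.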
# SARS PLpro yeast-2: qHTS of Yeast-based Assay for SARS-CoV PLP: Hit Validation. shares compounds with SARS PLpro yeast-1. yeast expressing SARS-CoV PLpro, growth phenotype rescue. calls only. actives 19% (n = 1,000). AID 652038, 2013; call rule not given here
# A number is an active result; – = inactive; ? = inconclusive; · = no result shown; + = active, no number; [ ] = another dose, or the depositor's remark. Unless noted, calls follow the shape of the dose curve; as a rule, active = well fitted curve in the direction sought with a large enough effect; inconclusive = small, poorly fitted or top-dose-only effect, or another doubt; inactive = no such curve, though single readings can be large; an effect the other way counts as inactive or inconclusive.
SMILES,Sm TGR inh,RE007 growth inh,SARS PLpro yeast-1,AmpC no deterg,AmpC detergent,TbPYK inhibitor,SARS PLpro yeast-2
O=C(COC(=O)c1cccnc1Cl)NC1CCCCCC1,·,–,3.2µM,–,·,–,–
Cc1ccccc1C(=O)N1CCC(N2CCN(Cc3ccc(F)cc3)C(=O)C2=O)CC1,–,·,·,·,–,–,·
COCc1cc(C)nc2c1C(=O)NC(c1ccc(Br)cc1)N2Cc1ccccc1 (stereo not drawn),–,·,·,·,–,–,·
COc1ccc(Cn2ccc3nc(C)c(C(=O)Nc4ccc(OC)cc4)cc3c2=O)cc1,–,·,·,·,–,–,·
COc1ccc(C(=O)N2c3ccccc3C(C)(c3ccc(Cl)cc3)CC2(C)C)cc1 (stereo not drawn),–,·,·,·,–,–,·
O=C(NCc1ccc(CNC(=O)c2ccco2)cc1)c1ccco1,–,–,?,–,–,–,–
CCC(C)C1OC2(C=CC1C)CC1CC(C/C=C(\C)C(OC3CC(OC)C(OC4CC(OC)C(NC(C)=O)C(C)O4)C(C)O3)C(C)/C=C/C=C3\COC4C(O)C(C)=CC(C(=O)O1)C34O)O2 (stereo not drawn) (tested in a mixture with another compound),·,·,·,·,·,–,·
CSc1nc2ccc(NC(=O)NC(=O)c3c(F)cccc3F)cc2s1,–,–,–,–,–,–,·
Cc1ccc(CC(=O)O/N=C(\N)c2cccc([N+](=O)[O-])c2)cc1,–,–,·,–,?,–,–
O=C(CCN1CCN(C(c2ccccc2)c2ccccc2)CC1)N/N=C/c1ccc(O)cc1O,–,–,4.47µM,–,?,–,–
Cc1ccc(-n2c(C)cc(/C=N/NC(N)=S)c2C)cc1,–,–,11µM,–,–,–,+
O=C(N/N=C/c1cc2c3c(c1O)CCCN3CCC2)c1ccccc1O,?,?,2.82µM,–,–,–,?
Clc1ccc(CNC23CN4CN(CN(C4)C2)C3)c(Cl)c1,–,–,?,–,–,–,–
O=C(O)C1Nc2c(Cl)cc(Cl)c(Cl)c2C2C=CCC12 (stereo not drawn),·,–,·,·,·,–,·
O=C(NCCc1cccs1)c1ccc(Cn2c(SCc3ccc(F)cc3)nc3cccnc32)cc1,–,·,·,·,–,–,·
CC(C)C(=O)Nc1cccc(NC(=S)NC(=O)c2cccs2)c1,?,–,–,–,?,–,·
CCOC(=O)c1c(C)sc(-c2c(-c3ccc4c(c3)OCCO4)[nH]c3c2c(=O)n(C)c(=O)n3C)c1O,–,·,·,·,–,–,·
O=C(O)CCC(=O)Nc1ccccc1C(=O)NCCc1ccccc1,–,–,3.98µM,–,–,–,–
CC1CCCN(c2nc3c(c(=O)[nH]c(=O)n3C)n2CCCc2ccccc2)C1 (stereo not drawn),–,–,?,–,?,–,–
COc1ccc(CNC(=O)Cc2c(C)c3cc4c(C)coc4c(C)c3oc2=O)cc1OC,–,·,·,·,–,–,·
O=C(NC1=NCCS1)C12CC3CC(C1)CC(C(=O)NC1=NCCS1)(C3)C2,–,–,–,–,–,–,·
COc1cc(/C=C/C(=O)O)ccc1OS(=O)(=O)c1cc(Br)ccc1C,–,–,10µM,–,–,–,–
O=C(O)CSC1CC(=O)N(c2cccc(Cl)c2)C1=O (stereo not drawn),?,–,–,–,?,–,·
Cc1ccc(C)c(N2CCN(CCCNC(=O)C3COc4ccccc4C3)CC2)c1 (stereo not drawn),–,·,·,·,–,–,·
O=C(COc1ccccc1F)Nc1ccccc1C(=O)OCc1cc(=O)n2nc(C3CC3)sc2n1,–,·,·,·,–,–,·
SMILES,Sm TGR inh,RE007 growth inh,SARS PLpro yeast-1,AmpC no deterg,AmpC detergent,TbPYK inhibitor,SARS PLpro yeast-2
CC1CN(C(=O)N2CCC(C(=O)NCc3cccs3)CC2)c2cc(Cl)ccc2O1 (stereo not drawn),–,·,·,·,–,–,·
CCn1nnnc1NCc1ccc(Cl)cc1,–,–,–,–,–,–,·
COc1ccc(C)cc1NC(=O)c1cc2ccccc2cc1OCC(=O)NCc1ccco1,–,–,3.5µM,–,–,–,+
Cn1cccc1/C=N/NC(N)=S,–,–,10µM,–,–,–,+
CC(=O)NCCc1cc2ccc(C)cc2[nH]c1=O,–,–,?,–,–,–,–
C=C(C)CNC(=S)N/N=C(\C)c1ccc(Cl)s1,–,·,?,–,–,–,+
CCOC(=O)Cc1ccc(NC(=O)N2CCC(CN3CCC(C)CC3)CC2)cc1,–,·,·,·,–,–,·
NS(=O)(=O)c1cccc(NC(=O)COC(=O)C2CCCCC2)c1,–,–,–,–,–,–,·
Cc1c(C=O)c2ccccc2n1Cc1ccc([N+](=O)[O-])cc1,–,–,?,–,–,–,–
Cc1cc(C(=O)OCC(=O)N2CC(=O)Nc3ccccc32)c(C)n1-c1ccc(F)cc1,–,–,4µM,–,–,–,?
COC(=O)C1=C(C)N(c2cccc(Cl)c2)C(=O)C1,–,–,–,–,–,–,·
O=C(NCc1ccc2c(c1)OCO2)c1ccccc1,–,–,–,–,–,–,·
CCCN(C(=O)CCc1nc(-c2ccc(C)cc2)no1)c1ccc(OCC)cc1,–,·,·,·,–,–,·
Cc1cccc(C)c1NC(=O)CN(C)C(=O)c1ccccc1SCC(=O)N1CCCC1,–,–,14µM,–,–,–,–
O=[N+]([O-])c1cccc(-c2ccc(/C=N/NC(=S)Nc3ccccc3)o2)c1,–,–,?,?,?,–,+
ClCc1nnc(-c2cc3c(s2)CCCC3)o1,–,–,?,–,–,–,–
CCCNC(=O)NS(=O)(=O)c1ccc(Cl)cc1,–,–[18.4 µM],–,–,–,–,·
CC(C)c1nccn1CCC(=O)O,–,–,–,–,–,–,·
CN(C)CCCN(C(=O)c1ccc(S(=O)(=O)N2CCCCCC2)cc1)c1nc2ccc(F)cc2s1,–,–,?,–,–,–,–
NCCCC(N)C(=O)O (stereo not drawn),·,·,·,·,·,–,·
COC(=O)c1ccc2c(=O)n(NC(=O)C(c3ccccc3)c3ccccc3)c(=S)[nH]c2c1,–,–,?,–,?,–,–
Cc1c(C(=O)N2CCOCC2)oc2c1-c1nn(CC(=O)NCc3ccccc3)cc1CC2,–,·,·,·,–,–,·
Cc1ccc(OC2=NS(=O)(=O)c3ccccc32)cc1,–,–[3.69 µM],?,–,–,·,–
COC(=O)c1ccc(OC(=O)c2cccnc2)cc1,–,–,16µM,–,–,–,?
CCC(Sc1nnc(-c2ccc(F)cc2)c(-c2ccc(F)cc2)n1)C(=O)NC1CCCC1 (stereo not drawn),–,·,·,·,–,–,·
Cc1[nH]c(=S)sc1Cc1ccc(F)cc1,–,–,10µM,–,–,–,–
